From PMC5540273 (PLoS ONE, 2017)

Tests used:
Conditions in all cases: concentration: 1 μM, replicates: in singlicate; n = 1
SNARK = tested on: T1, SNARK
T1 construct: gene NUAK2

SNRK = tested on: SNRK
SRC = tested on: SRC
SRMS = tested on: SRMS
SRPK1 = tested on: SRPK1
SRPK2 = tested on: SRPK2
SRPK3 = tested on: SRPK3
STK16 = tested on: STK16
STK33 = tested on: STK33
STK35 = tested on: STK35
STK36 = tested on: STK36
STK39 = tested on: STK39
SYK = tested on: SYK
SgK110 = tested on: SgK110
TAK1 = tested on: T2, TAK1
T2 construct: gene MAP3K7

TAOK1 = tested on: TAOK1
TAOK2 = tested on: TAOK2
TAOK3 = tested on: TAOK3
TBK1 = tested on: TBK1
TEC = tested on: TEC
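Note: KINOMEscan kinase panel screen.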

Structure (SMILES) | %Inh (SNARK) [%] | %Inh (SNRK) [%] | %Inh (SRC) [%] | %Inh (SRMS) [%] | %Inh (SRPK1) [%] | %Inh (SRPK2) [%] | %Inh (SRPK3) [%] | %Inh (STK16) [%] | %Inh (STK33) [%] | %Inh (STK35) [%] | %Inh (STK36) [%] | %Inh (STK39) [%] | %Inh (SYK) [%] | %Inh (SgK110) [%] | %Inh (TAK1) [%] | %Inh (TAOK1) [%] | %Inh (TAOK2) [%] | %Inh (TAOK3) [%] | %Inh (TBK1) [%] | %Inh (TEC) [%]
Fc1cc(Cl)ccc1Nc1ccnc2cc(-c3ccc(CN4CCSCC4)o3)ccc12 [GW560106] | 0 | 0 | 99 | 21 | 42 | 23 | 0 | 0 | 20 | 20 | 0 | 4 | 51 | 0 | 0 | 0 | 0 | 0 | 6 | 0
Cn1cc(-c2ccc3c(c2)CCN3C(=O)Cc2cc(F)cc(F)c2F)c2c(N)ncnc21 [GSK2634140] | 28 | 8 | 10 | 0 | 34 | 0 | 0 | 0 | 0 | 0 | 0 | 0 | 41 | 0 | 48 | 0 | 0 | 0 | 17 | 0
Nc1cccc(-c2ccc3c(N)n[nH]c3c2)c1 [GSK2193613] | 22 | 0 | 0 | 3 | 54 | 16 | 0 | 15 | 0 | 0 | 0 | 0 | 22 | 0 | 0 | 69 | 4 | 29 | 0 | 0
Cl.O=C(Nc1ccc(Oc2ccc3[nH]c(NC(=O)c4ccco4)nc3c2)cc1)Nc1cc(C(F)(F)F)ccc1F [GW683134] | 0 | 0 | 23 | 0 | 51 | 0 | 100 | 0 | 76 | 6 | 0 | 12 | 31 | 0 | 89 | 0 | 0 | 0 | 0 | 13
O=C(O)C(F)(F)F.O=c1[nH]ccc2nc(N[C@@H]3CCNC3)nc(Nc3cc(Cl)cc(Cl)c3)c12 [GSK2188764] | 98.8 | 6 | 0 | 3 | 84 | 14 | 77 | 95 | 98.1 | 46 | 17 | 75 | 84 | 3 | 99.1 | 34 | 3 | 18 | 54 | 0
Cc1ccc(NC(=O)c2cccc(N3CCCCC3)c2)cc1-c1ccc(C(=O)NCC2CC2)cc1 [GSK1917008] | 0 | 0 | 0 | 0 | 32 | 0 | 23 | 7 | 0 | 89 | 0 | 0 | 20 | 0 | 0 | 8 | 0 | 12 | 0 | 0
CS(=O)(=O)c1cccc(CNc2nc(Nc3ccc4c(c3)CCC(=O)N4)ncc2C(F)(F)F)c1 | 81 | 0 | 0 | 0 | 72 | 0 | 3 | 93.2 | 0 | 0 | 0 | 0 | 75 | 0 | 68 | 0 | 21 | 0 | 89 | 0
COC(=O)Nc1nc2cc(Oc3ccc(NC(=O)Nc4cccc(SC)c4)cc3)ccc2[nH]1.Cl [GW697999] | 7 | 0 | 61 | 0 | 38 | 17 | 0 | 3 | 0 | 0 | 8 | 0 | 23 | 0 | 36 | 0 | 0 | 0 | 0 | 5
COc1cc(Nc2ccnc3cc(-c4ccncc4)ccc23)cc(OC)c1OC.Cl [GW494610] | 0 | 0 | 96.1 | 0 | 0 | 0 | 18 | 0 | 0 | 6 | 9 | 11 | 0 | 0 | 0 | 0 | 0 | 0 | 0 | 5
Nc1ncc(-c2ccc3nccc(-c4ccncc4)c3c2)cc1S(=O)(=O)N1CCCCC1 [GSK1693850] | 22 | 0 | 0 | 0 | 20 | 0 | 0 | 21 | 55 | 0 | 0 | 0 | 29 | 0 | 14 | 3 | 0 | 5 | 6 | 0
Fc1cc(Cl)ccc1Nc1ccnc2cc(-c3ccc(CN4CCOCC4)o3)ccc12 [GW560109] | 0 | 7 | 99.2 | 15 | 35 | 0 | 10 | 0 | 6 | 92.1 | 0 | 10 | 16 | 3 | 0 | 0 | 0 | 0 | 0 | 76
COC(=O)Nc1nc2ccc(Oc3ccc(NC(=O)Nc4cc(C(F)(F)F)ccc4F)cc3)cc2[nH]1.Cl [GW654607] | 0 | 0 | 16 | 3 | 61 | 0 | 13 | 10 | 73 | 0 | 0 | 13 | 29 | 55 | 94.7 | 0 | 0 | 6 | 0 | 0
O=C(O)C(F)(F)F.O=c1[nH]ccc2nc(N[C@@H]3CCNC3)nc(Nc3ccc4c(c3)S(=O)(=O)CC4)c12 [GSK2181306] | 99 | 25 | 48 | 0 | 92.1 | 0 | 88 | 96.9 | 100 | 90.6 | 20 | 84 | 87 | 10 | 99.3 | 90.3 | 60 | 94.9 | 68 | 0
Cl.Cl.NCC(NC(=O)c1cc(-c2cccnc2)c(-c2ccnc3[nH]ccc23)s1)c1ccccc1 (stereo not shown) [GSK1323434] | 65 | 0 | 33 | 0 | 44 | 14 | 0 | 26 | 18 | 0 | 0 | 64 | 18 | 0 | 45 | 29 | 0 | 0 | 2 | 27
